Data published in ChEMBL document CHEMBL3433997, “St. Jude Leishmania screening dataset” (2016).

Columns and labels:
Type in all cases: functional
[1] = molecular target: Solute carrier family 2, facilitated glucose transporter member 1 (Homo sapiens) (UniProt P11166); experiment: ST_JUDE_LEISH: Cytotoxicity at 2uM final concentration against transgenic Leishmania Mexicana promastigotes LmGLUT1 that are glucose transport deficient and complemented with the human glucose transporter GLUT1. Activity is measured by DNA content using SYBR green in vitro
Solute carrier family 2, facilitated glucose transporter member 1 (Homo sapiens), sequence (P11166 whole entry): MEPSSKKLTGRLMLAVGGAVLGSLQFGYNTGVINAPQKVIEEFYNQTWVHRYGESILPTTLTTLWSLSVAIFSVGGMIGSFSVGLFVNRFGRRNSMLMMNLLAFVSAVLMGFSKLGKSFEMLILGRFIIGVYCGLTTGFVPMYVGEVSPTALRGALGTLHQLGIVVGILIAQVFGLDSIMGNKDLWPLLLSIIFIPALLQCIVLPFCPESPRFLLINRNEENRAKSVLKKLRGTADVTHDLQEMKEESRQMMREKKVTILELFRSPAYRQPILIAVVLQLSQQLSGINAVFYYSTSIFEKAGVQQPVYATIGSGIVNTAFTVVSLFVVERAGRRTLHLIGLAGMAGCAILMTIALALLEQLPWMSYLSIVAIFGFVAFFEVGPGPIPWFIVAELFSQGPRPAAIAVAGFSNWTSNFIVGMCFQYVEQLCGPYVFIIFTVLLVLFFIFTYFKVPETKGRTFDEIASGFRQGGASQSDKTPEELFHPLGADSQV

[2] = molecular target: Hexose transporter 1 (Plasmodium falciparum) (UniProt O97467); experiment: ST_JUDE_LEISH: Cytotoxicity at 2uM final concentration against transgenic Leishmania Mexicana promastigotes LmPfHT that are glucose transport deficient and complemented with the Plasmodium falciparum hexose transporter. Activity is measured by DNA content using SYBR green in vitro
[3] = molecular target: Glucose transporter (Leishmania mexicana) (UniProt O61059); experiment: ST_JUDE_LEISH: Cytotoxicity at 2uM final concentration against transgenic Leishmania Mexicana promastigotes LmGT2 that are glucose transport deficient and complemented with the L. Mexicana glucose transporter 2. Activity is measured by DNA content using SYBR green in vitro

| Compound | inhibition [1] [%] | inhibition [2] [%] | inhibition [3] [%] |
| --- | --- | --- | --- |
| CC(C)c1nc(N2CCN(C(=S)NCc3ccccc3)CC2)c(C#N)c2c1COC(C)(C)C2 | -0.1 | 0.47 | 0.22 |
| Nc1nc(N)c2c(ccc3ccccc32)n1 | 14.7 | 28.9 | 19 |
| Cc1cc(NC(=O)Nc2ccc(Cl)cc2F)c2ccccc2n1 | 3.45 | 4.56 | 1.56 |
| O=C(NCc1ccccc1)NC(CCCN1CCC(Oc2cccc(Cl)c2)CC1)c1ccc(Cl)c(Cl)c1 (stereo not drawn) | 2.71 | -0.32 | -0.18 |
| O=C(NCC1CCC(C(=O)O)CC1)c1ccc(/C=C/C(=O)N2CCc3ccccc3C2c2ccc3c(c2)OCO3)cc1 (stereo not drawn) | -0.02 | 1.62 | 0.31 |
| COc1ccc(C2CC(c3ccccc3O)=NN2C(=O)c2ccco2)cc1OC (stereo not drawn) | 0.86 | 1.48 | -2.92 |
| Cc1ccc(S(=O)(=O)NC2CCN(c3ccnc4cc(Cl)ccc34)C2)cc1 (stereo not drawn) | 3.79 | 3.39 | 4.19 |
| CO/C(=C\C=C\c1cc2cc(Cl)c(Cl)cc2[nH]1)C(=O)Nc1ccc(NCCN(C)C)nc1 | 6.97 | 6.98 | 2.42 |
| Cc1[nH]c(C)c(-c2ccc(Nc3ccc(C(F)(F)F)cn3)cc2)c(=O)c1Br | 2.7 | 5.96 | 3.17 |
| FC(F)(F)c1cccc(Nc2nc(-c3ccccc3)nc3ncccc23)c1 | 3.41 | 2.83 | 3.04 |
| CCOc1c(CNCCCNc2nc3ccccc3[nH]2)cc(I)cc1OC | 1.59 | 1.56 | 2.86 |
